Shown are actives, neighbours in structure and some others; about 7.4% of the full set was active somewhere.
YB-1 expr inh: YB-1 expression inhibition; U2OS, qRT-PCR YB-1 vs CDIP delta delta Cp, 16 h; active compounds read high; zero = DMSO, each unit about twofold; delta delta Cp (YB-1 minus CDIP) (concentration not given with the values); hit rate 0.37% among 30,000;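 active = delta delta Cp rounded down to an integer at or above 3, about 3 SD of DMSO wells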;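 note: higher means less YB-1 transcript or more CDIP transcript relative to DMSO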
Hedgehog inh: Sonic Hedgehog pathway inhibition. AID 2313. inhibition, % (concentration not given with the values). hit rate 2.1% among 22,000. Shh-LIGHT2 Gli-luciferase reporter, 30 h;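 active = mean inhibition across valid replicates above about 65%, limit read from the data; inconclusive = mean under the limit, yet half or more replicates past it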;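 note: pathway switched on by Shh-conditioned medium diluted 1 in 25 in low serum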
PD-1 reverse act: activators reversing PD-1 mediated T-cell inhibition; primary human CD4 T cells, PD-L1 beads, CellTiter-Glo 96 h; AID 2316; 29,000 tested, under 10 active; activation, % (no concentration beside the values); call rule not given here;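 note: 0% = median vehicle wells and 100% = positive control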
NOMO-1 viab: STK33 inhibitor candidate reducing NOMO-1 cell viability; hit rate 7.5% among 37,000; inhibition, % (concentration not given with the values); AID 2330; NOMO-1 AML viability, CellTiter-Glo luminescence, 72 h; in the data active = inhibition above about 80%; inconclusive = no clear call, values can overlap the other calls
MITF inhib: blocks MITF activity. TRPM1 promoter luciferase, luminescence, 24 h. inhibition, % (test concentration not listed). hit rate 0.28% among 37,000. AID 2240; in the data active = inhibition above about 85%; inconclusive = no clear call, values can overlap the other calls; inactive = below about 68%;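 note: human melanocyte line stably carrying TRPM1 promoter luciferase reporter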
* marks the source's active call; other numbers are inactive results.

How did C=C1[C@H](OC(=O)C(C)CC)[C@@H](OC(=O)C(C)C)[C@@H](O)C(C)(C)/C=C\[C@H](C)C(=O)[C@@]2(O)C[C@H](C)[C@H](O)[C@@H]2[C@H]1OC(=O)C(C)CC (some centres not stated) do in these assays?
YB-1 expr inh: 0.585; Hedgehog inh: 28.0; PD-1 reverse act: 55.9*; NOMO-1 viab: 60.4; MITF inhib: -43.6

Results for CS(=O)(=O)N(CC(=O)Nc1ccc(Cl)c(Cl)c1)c1ccc(Br)cc1 ?
PD-1 reverse act: -13.7; NOMO-1 viab: 114.5*; MITF inhib: 115.9*

Results for C[C@@H]1CN([C@@H](C)CO)C(=O)c2cc(NS(=O)(=O)c3ccccc3)ccc2O[C@@H]1CN(C)Cc1ccc(Oc2ccccc2)cc1 ?
YB-1 expr inh: 0.00522; Hedgehog inh: 22.4; PD-1 reverse act: -2.9; NOMO-1 viab: 117.7*; MITF inhib: 23.2

Results for COc1ccc(S(=O)(=O)Nc2ccc3c(c2)C(=O)N([C@@H](C)CO)C[C@H](C)[C@@H](CN(C)Cc2ccc(Oc4ccccc4)cc2)O3)cc1 ?
YB-1 expr inh: 0.00172; Hedgehog inh: 36.1; PD-1 reverse act: -0.1; NOMO-1 viab: 71.1; MITF inhib: 8.9

How did C[C@@H]1CN([C@H](C)CO)C(=O)c2cccc(NC(=O)C3CC3)c2O[C@@H]1CN(C)Cc1ccc(Cl)c(Cl)c1 do in these assays?
YB-1 expr inh: -1.35; Hedgehog inh: 78.4*; PD-1 reverse act: -0.6; NOMO-1 viab: 33.4; MITF inhib: -3.5

How did Cc1ccc(S(=O)(=O)Nc2ccc3c(c2)C(=O)N([C@H](C)CO)C[C@H](C)[C@@H](CN(C)Cc2ccccc2)OCCCC[C@@H](C)O3)cc1 do in these assays?
YB-1 expr inh: 0.0274; Hedgehog inh: 67.6*; PD-1 reverse act: -2.6; NOMO-1 viab: 30.2; MITF inhib: -10.7

What do the screens show for `C[C@H](CO)N1C[C@H](C)[C@H](CN(C)C(=O)NC2CCCCC2)Oc2c(NC(=O)Nc3cccc4ccccc34)cccc2C1=O`?
YB-1 expr inh: 0.146; Hedgehog inh: -45.8; PD-1 reverse act: -5.5; NOMO-1 viab: 97.0*; MITF inhib: 49.3

How did C[C@@H]1CN([C@@H](C)CO)C(=O)c2cccc(NC(=O)c3nc4ccccc4s3)c2O[C@H]1CN(C)Cc1ccc(C(=O)Nc2ccccc2N)cc1 do in these assays?
YB-1 expr inh: -0.425; PD-1 reverse act: -1.0; NOMO-1 viab: 118.4*; MITF inhib: 23.2

How did CC(=O)NCCCN(CCCCN(CCCNC(=O)/C=C/c1ccc(O)cc1)C(C)=O)C(=O)/C=C/c1ccc(O)cc1 do in these assays?
YB-1 expr inh: 0.0662; Hedgehog inh: -41.7; PD-1 reverse act: 1.9; NOMO-1 viab: -0.6; MITF inhib: -61.5

Results for COC(=O)c1cc(NC(=O)CSC2=NCCS2)cc(C(=O)OC)c1 ?
NOMO-1 viab: 92.6*; MITF inhib: -18.3

What do the screens show for `C[C@H](CO)N1C[C@H](C)[C@H](CN(C)Cc2ccc(C(F)(F)F)cc2)Oc2c(NC(=O)Nc3ccc(C(F)(F)F)cc3)cccc2C1=O`?
YB-1 expr inh: 0.0114; Hedgehog inh: -42.7; PD-1 reverse act: -4.8; NOMO-1 viab: 109.6*; MITF inhib: 20.9

How did Cc1ccc(C)c(NS(=O)(=O)c2ccccc2)c1 do in these assays?
YB-1 expr inh: 0.0741; Hedgehog inh: 5.8; PD-1 reverse act: 0.1; NOMO-1 viab: 23.0; MITF inhib: 1.7

What do the screens show for `CC1(C)CC[C@]2(C(=O)O)CC[C@]3(C)C(=CCC4[C@@]5(C)CC[C@H](O[C@@H]6O[C@H](C(=O)O)[C@@H](O[C@@H]7O[C@H](CO)[C@@H](O)[C@H](O)[C@H]7O)[C@H](O)[C@H]6O[C@@H]6O[C@H](CO)[C@@H](O)[C@H](O)[C@H]6O)C(C)(C)C5CC[C@]43C)C2C1` (some centres not stated)?
YB-1 expr inh: -0.239; Hedgehog inh: 16.3; PD-1 reverse act: -0.9; NOMO-1 viab: 53.7; MITF inhib: -0.3

Results for COc1cc(OC)c(NC(=O)CN2C(=O)c3ccccc3C2=O)cc1Cl ?
PD-1 reverse act: -0.1; NOMO-1 viab: -2.5; MITF inhib: -4.7

What do the screens show for `Cc1cc(C(=O)CSc2nnc3ccccn23)c(C)n1Cc1ccccc1`?
NOMO-1 viab: 17.3; MITF inhib: 66.7

How did COc1cc(O)c(C(=O)c2c(C)cc(O)cc2OC)c(O)c1 do in these assays?
YB-1 expr inh: -0.0182; Hedgehog inh: 0.3; PD-1 reverse act: -12.4; NOMO-1 viab: 121.1*; MITF inhib: -15.9

How did C[C@H](CO)N1C[C@H](C)[C@@H](CN(C)Cc2ccccc2)Oc2c(NC(=O)c3ccc(-c4nccs4)cc3)cccc2C1=O do in these assays?
YB-1 expr inh: 0.757; Hedgehog inh: 42.2; PD-1 reverse act: -4.3; NOMO-1 viab: 96.6*; MITF inhib: 20.9

What do the screens show for `C[C@H](CO)N1C[C@H](C)[C@H](CN(C)S(=O)(=O)c2ccc(Cl)cc2)Oc2c(NC(=O)Nc3ccc(C(F)(F)F)cc3)cccc2C1=O`?
YB-1 expr inh: 0.0114; Hedgehog inh: 99.8*; PD-1 reverse act: -3.1; NOMO-1 viab: 53.1; MITF inhib: 9.7

How did Cc1c(CCC(=O)O)c(=O)oc2c(C)c(OCc3c(F)cccc3Cl)ccc12 do in these assays?
PD-1 reverse act: -0.1; NOMO-1 viab: -7.1; MITF inhib: 54.2

Results for Cc1ccc([N+](=O)[O-])cc1N(CC(=O)Nc1cccc(F)c1)S(C)(=O)=O ?
NOMO-1 viab: 40.1; MITF inhib: -0.2

How did COc1ccccc1OCC(=O)Nc1ccc(-c2nc3ccc(C)cc3[nH]2)cc1 do in these assays?
PD-1 reverse act: -8.4; NOMO-1 viab: 110.3*; MITF inhib: 30.5

Results for CCc1ccc(C(Nc2ccccn2)c2ccc3ccc(C)nc3c2O)cc1 (configuration not stated) ?
NOMO-1 viab: 110.0*; MITF inhib: 33.3

What do the screens show for `CCC1SC2=NCN(c3ccccc3)CN2C1=O` (configuration not stated)?
YB-1 expr inh: 0.0911; Hedgehog inh: -47.9; PD-1 reverse act: 0.7; NOMO-1 viab: 101.1*; MITF inhib: 6.0

How did O=C(N/N=C/c1cc(Br)cc(Br)c1O)c1ccccc1O do in these assays?
YB-1 expr inh: -0.0454

Results for COC(=O)NCC12CC3CC(CC(C3)C1)C2 ?
YB-1 expr inh: 0.377; Hedgehog inh: -19.2; PD-1 reverse act: -0.5; NOMO-1 viab: 40.6; MITF inhib: 0.3

What do the screens show for `CCCCC/C=C\C/C=C\C/C=C\C/C=C\CCCC(=O)O`?
YB-1 expr inh: 0.509; Hedgehog inh: -35.6; NOMO-1 viab: -1.3; MITF inhib: -1.5

What do the screens show for `COC(=O)c1c(NC(=O)CN2C(=O)c3ccccc3S2(=O)=O)sc2c1CCCC2`?
NOMO-1 viab: -13.9; MITF inhib: -2.2
